# Test results reported in PubChem BioAssay AID504401 (The Scripps Research Institute Molecular Screening Center, 2011).
# A number with no mark means an inactive call. How the calls were made is not given here.
# Tested on: Imidazoline I2
# Test: CYP450 and receptor off-target profile – biochemical, Ricerca HitProfilingScreen, selectivity assay for GPR7 antagonist project, late-stage follow-up (AID 504401)
# Conditions: Ricerca radioligand binding and CYP450 panel, central, at 10 µM, stronger effect = higher value
compound,measurement,value
COc1ccc(Oc2c(Cl)cnn(-c3cc(C)cc(C)c3)c2=O)cc1,inhibition,22%
